This is a sample that favours compounds with a hit; in the whole collection about 2.4% have one here.
PGE2 EP2 inh – EP2 receptor (human) inhibition. P43116. C6 glioma cells expressing human EP2, cAMP TR-FRET; cells stimulated with saturating PGE2. inhibition, % at 25 µM. 260,000 compounds, 0.52% hits. AID 1422;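 active means percent inhibition above 40 after rounding to a whole number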;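 further: rat C6 glioma host cells with rolipram phosphodiesterase inhibitor present; the protocol text gives 20 µM as final concentration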
Target sequence (P43116 whole entry, looked up): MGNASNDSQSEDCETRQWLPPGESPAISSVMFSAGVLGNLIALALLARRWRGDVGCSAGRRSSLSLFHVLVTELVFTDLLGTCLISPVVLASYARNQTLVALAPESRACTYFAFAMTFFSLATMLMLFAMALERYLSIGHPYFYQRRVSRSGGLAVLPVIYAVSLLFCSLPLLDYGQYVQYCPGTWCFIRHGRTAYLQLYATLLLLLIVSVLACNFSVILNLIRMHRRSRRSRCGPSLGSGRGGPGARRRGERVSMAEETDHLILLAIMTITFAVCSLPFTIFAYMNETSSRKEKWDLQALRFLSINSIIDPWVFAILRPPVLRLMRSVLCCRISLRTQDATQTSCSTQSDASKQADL
Hck Nef HTS – inhibitors of human Hck kinase activated by Nef | 220,000 compounds, 0.68% hits | inhibition, % at 20 µM | P08631 | AID 463187 | Recombinant Hck-YEEI plus Nef, Z-Lyte FRET kinase assay;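 active means Hck-Nef kinase inhibition above about 50%, limit read from the data; inactive means inhibition below that limit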;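 further: 0% = DMSO with Hck plus Nef and 100% = Hck alone without Nef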
p97 ATPase inh – human p97 ATPase inhibition; P55072; recombinant p97 ATPase, Kinase-Glo ATP luminescence, 3 h; 220,000 compounds, 0.42% hits; inhibition, % at 8 µM; in the data active means inhibition above about 15%;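 further: 0% = DMSO vehicle and 100% = wells lacking enzyme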
Arbovirus anti – arbovirus infection inhibition. arbovirus infection cell-based antiviral screen. inhibition, % at 10 µM. 200,000 compounds, 0.37% hits; in the data active means inhibition above about 30%
EP2 modulator – EP2 receptor (human) modulation; P43116; induction, % at 25 µM; 260,000 compounds, 0.83% hits; AID 940; EP2-expressing cells, cAMP HTRF FRET, PGE2 co-stimulation;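 active means compounds whose cAMP rise, as percent of the full-agonist control response, exceeds 60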;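 further: rat C6 glioma line stably carrying human EP2 under a CMV promoter; the protocol text gives 20 µM as final concentration; 100% = response of wells given 1 µM PGE2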
Hck-Nef confirm – Hck-Nef kinase inhibition, confirmation. shares compounds with Hck Nef HTS. Recombinant Hck-YEEI:Nef, Z-Lyte FRET kinase assay. calls only at 10 µM. 1,300 compounds, 28% hits;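 active means average inhibition of at least 50%, with Z-scores no higher than 3 in both the phospho-tyrosine peptide and fluorescence counterscreens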
Active calls of the source: *; i = inactive; . = no result shown; + = active, no number.

SMILES	PGE2 EP2 inh	Hck Nef HTS	p97 ATPase inh	Arbovirus anti	EP2 modulator	Hck-Nef confirm
COc1ccc(-c2cc(=O)c3c(O)cc(O)cc3o2)cc1	12.7	.	.	.	-15.4	.
C=CCOc1ccc(Br)cc1C(c1c(C)[nH][nH]c1=O)c1c(C)[nH][nH]c1=O	15.3	.	.	.	20.8	.
Cc1ccc(-c2nn3c(C)nnc3s2)cc1NC(=O)c1ccc(-c2ccc(Cl)cc2Cl)o1	8.5	50.2*	-5.3	-34.2	27.8	+
COc1ccc(C2NC(=O)C(C#N)=C(S)N2c2ccccc2C)cc1OC (stereo unspecified)	6.3	.	.	.	-9.7	.
COC(=O)c1ccccc1NC(=O)N1CCN(Cc2ccco2)CC1	4.9	64.0*	2.8	-2.0	-14.2	i
CC(C)Sc1nc2ncnc(N)c2[nH]1	1.0	26.2	0.6	15.7	-26.9	.
O=C1COc2ccc(C(=O)CSc3nc4ccccc4c(=O)n3-c3ccc(Cl)c(Cl)c3)cc2N1	7.4	63.9*	5.7	-30.4	-12.3	i
CCOC(=O)c1cc2c(=O)n3cccc(C)c3nc2n(CC(C)C)c1=NC(=O)c1ccco1	15.6	+	4.3	.	-21.5	i
CC(C)(C)CC(C)(C)c1ccc(OCC(=O)N/N=C/c2ccc(S(=O)(=O)O)o2)cc1	5.9	56.8*	1.1	.	46.6	+
Cc1nnc(NC(=O)CSc2nc(Cc3ccccc3)nc3ccccc23)s1	9.7	.	.	.	10.1	.
COc1ccc(/C=C/C(=O)N2CCCc3ccccc32)cc1	4.7	6.7	1.3	-9.1	26.6	.
Cc1ccc2cc(C)c(SCC(N)=O)nc2c1	11.4	.	.	.	15.1	.
Cc1ccc2[nH]c(=O)c(C(c3nnnn3C3CCCC3)N3CCN(c4ccccc4)CC3)cc2c1 (stereo unspecified)	2.7	.	.	.	11.3	.
CCCc1cc(=O)oc2c(CN3CCCC3)c(O)c(Cl)cc12	7.0	116.3*	0.9	2.2	.	i
Cc1ccc2nc3c(cc(C(=O)NCC4CCCO4)c(=N)n3CCCOC(C)C)c(=O)n2c1 (stereo unspecified)	9.9	181.5*	0.2	-14.9	-4.1	i
O=C1CCCC2=C1C(c1cccc(O)c1)c1c(ccc3ncccc13)N2 (stereo unspecified)	1.3	64.9*	-1.3	-2.2	-11.9	i
Cc1nc(SCC(=O)Nc2ccc3c(c2)OCCO3)c2oc3ccccc3c2n1	8.5	80.9*	-6.2	-2.6	-0.1	i
Cn1nc(CC(=O)N2CCC(n3nnc(-c4ccc(F)cc4)n3)CC2)c2ccccc2c1=O	.	.	.	.	-33.8	.
Oc1c(/C=C/C=C/C=Nc2ccccc2)sc(=S)n1Cc1ccccc1	8.0	50.2*	-5.2	.	-24.8	i
Cc1cn(-c2cc(C(=O)Nc3ccc(C)c(NC(=O)C(=O)c4c[nH]c5ccccc45)c3)cc(C(F)(F)F)c2)cn1	10.3	55.4*	.	.	-2.2	i
CCOC(=O)COc1ccc(/C=C2/SC(=Nc3ccccc3)N(Cc3cccnc3)C2=O)cc1OC	11.5	70.9*	0.8	12.5	43.2	i
c1ccc(COc2ccc(Nc3ncnc4nc[nH]c34)cc2)cc1	33.9	68.5*	-2.9	-14.0	-7.9	+
Cc1nnc(SCC(=O)N2N=C(c3ccc(Cl)cc3)CC2c2ccco2)[nH]c1=O (stereo unspecified)	4.1	50.4*	2.7	11.4	14.6	i
Cc1ccnc(NS(=O)(=O)c2ccc(NC(=O)/C=C/c3cccs3)cc2)n1	5.3	8.4	-5.0	5.0	-1.8	.
Cc1nc2cc(N3CCOCC3)c(NC(=O)Cc3cccs3)cc2c(=O)n1Cc1ccccc1	11.3	.	.	.	-70.9	.
SMILES	PGE2 EP2 inh	Hck Nef HTS	p97 ATPase inh	Arbovirus anti	EP2 modulator	Hck-Nef confirm
CCCn1c(=NC(=O)c2ccco2)c(C(=O)OCC)cc2c(=O)n3ccccc3nc21	6.6	62.5*	0.0	-1.5	19.7	i
Cc1nc(NC(=O)CSc2cc(C)c3ccccc3n2)c(Cl)cc1Cl	7.0	1.0	4.5	16.1	19.6	.
COc1ccc2[nH]c(C)cc(=O)c2c1	8.1	-7.4	-2.1	6.3	25.3	.
c1ccc2c(c1)C(=Nc1ccc(N=C3c4ccccc4-c4ccccc43)cc1)c1ccccc1-2	44.5*	.	.	.	-8.1	.
CCOC(=O)C(CC)Sc1nc2c(c(=O)[nH]c(=O)n2C)n1Cc1ccc(C)cc1 (stereo unspecified)	3.5	.	.	.	52.7	.
CC(=O)Nc1ccc(N=Cc2c(O)c(C(=O)Nc3ccccc3)cc3ccccc23)cc1	18.1	68.9*	7.3	-19.0	-55.0	i
COc1ccc(-n2c(=S)[nH]c3sc(C)c(C)c3c2=O)cc1	18.1	.	.	.	52.2	.
Cc1ccc(NC(=O)Cn2c(O)c(N=NC(=O)c3cc([N+](=O)[O-])ccc3O)c3ccccc32)cc1	3.5	67.6*	7.3	.	11.3	+
O=C(Nc1nn[nH]n1)c1cc(-c2ccc(Cl)c(Cl)c2Cl)nc2ccccc12	8.3	119.3*	-0.1	4.3	20.0	i
O=c1c(-c2ccc(O)cc2)coc2cc(O)cc(O)c12	9.6	51.6*	.	.	8.1	i
COc1ccc(C2=CC(=O)C=CC2=O)cc1	21.3	70.3*	11.1	.	-5.9	.
Nc1nc2c(C(=O)NCc3cccs3)nnn2c2cccc(Cl)c12	48.9*	.	.	.	1.4	.
O=C(CSc1nc(-c2cccs2)cc(C(F)(F)F)n1)NCc1ccc(Cl)cc1	10.8	.	.	.	-100.7	.
OC(CN1CCC2(CC1)CC(O)c1ccccc1O2)c1ccc(F)c(F)c1 (stereo unspecified)	5.4	.	.	.	-54.8	.
CC[C@H](CO)Nc1nc(Nc2cccc(Cl)c2)c2ncn(C(C)C)c2n1	20.9	110.0*	.	.	6.0	+
N#Cc1c(NC(=O)CN2CCN(S(=O)(=O)c3ccc4c(c3)OCCO4)CC2)sc2c1CCC2	3.5	53.4*	5.4	-2.5	26.0	i
Cc1nn(CC(=O)N2CCCCC2)c(=O)c2cc3ccsc3n12	.	.	.	.	-8.4	.
O=c1[nH]c(N2CCCC2)nc2c1CCN(Cc1ccc3ncccc3c1)C2	.	.	.	.	-17.3	.
CC(C)(C)c1ccc2c(c1)C(=O)c1ccccc1C2=O	8.8	7.9	6.0	-2.1	15.9	.
Cc1onc(-c2ccccc2)c1C(=O)NCc1ccco1	10.4	1.2	3.6	0.1	-0.2	.
CCC(C)(C)NC(=O)C(c1sccc1C)N(C(=O)c1csnn1)c1ccccc1F (stereo unspecified)	5.8	.	.	.	20.1	.
CCOC(=O)c1nnn2c1nc(Nc1cccc(C(F)(F)F)c1)c1ccccc12	7.8	66.0*	4.0	.	-11.7	i
O=c1[nH]c(=S)[nH]c(O)c1N=Nc1ccc(-c2ccccc2)cc1[N+](=O)[O-]	2.7	68.4*	5.5	6.4	-34.6	i
Nc1cc(=O)[nH]c(=O)n1-c1cccc(F)c1	12.5	14.0	5.9	-2.9	41.6	.
COC1=C(OC)C(=O)C(CCCCCCCCCCO)=C(C)C1=O	22.0	.	-7.6	-22.1	.	.
